Results from PubChem BioAssay.
Calls of active or inactive are those of the source. Unless noted, how the calls were made is not given here.

Legend:
[1] = HepG2 liver cancer cell viability effects, profiling panel, resazurin fluorescence, 24 h, PK04 Diversity Set (AID 1172); settings: higher = more signal
[2] = basal S. cerevisiae growth modulation, no modifier, primary screen, OD600, strain BY4716, 24 h, basal condition (AID 1173); settings: OD600, 24 h, higher = more signal, called active from +8 up or from −8 down
[3] = MM1S myeloma cell viability, profiling panel, resazurin fluorescence, basal, 24 h, PK04 Diversity Set (AID 1174); settings: higher = more signal, called active from +8 up or from −8 down;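 further: MM1S multiple myeloma cell line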
[4] = target: Dihydroorotate dehydrogenase (quinone), mitochondrial (Plasmodium falciparum (isolate 3D7)) (UniProt Q08210); assay: PfDHODH enzyme inhibitors, primary screen, biochemical, C-terminal His tag, absorbance 600 nm (AID 1175); settings: DCIP absorbance 600 nm, higher = more signal, called active from +8 up or from −8 down;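 further: recombinant parasite enzyme with a five histidine tag at its C terminus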
Sequence of Dihydroorotate dehydrogenase (quinone), mitochondrial (Plasmodium falciparum (isolate 3D7)) (Q08210 whole entry, looked up): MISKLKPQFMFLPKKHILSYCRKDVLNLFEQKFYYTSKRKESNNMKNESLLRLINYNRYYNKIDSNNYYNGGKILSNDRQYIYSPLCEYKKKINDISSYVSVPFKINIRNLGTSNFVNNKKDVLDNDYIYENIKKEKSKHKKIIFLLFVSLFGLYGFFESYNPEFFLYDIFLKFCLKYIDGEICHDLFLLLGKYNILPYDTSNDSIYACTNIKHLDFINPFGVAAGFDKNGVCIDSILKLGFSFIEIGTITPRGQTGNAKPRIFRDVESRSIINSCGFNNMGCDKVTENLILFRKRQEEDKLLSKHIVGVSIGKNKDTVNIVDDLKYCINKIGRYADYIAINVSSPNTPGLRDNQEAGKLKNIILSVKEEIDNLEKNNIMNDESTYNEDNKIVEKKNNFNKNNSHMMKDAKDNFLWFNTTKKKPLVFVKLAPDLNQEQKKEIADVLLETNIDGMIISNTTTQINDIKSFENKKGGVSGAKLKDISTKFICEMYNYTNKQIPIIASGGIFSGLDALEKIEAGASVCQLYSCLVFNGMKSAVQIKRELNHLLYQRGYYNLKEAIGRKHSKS

[5] = P. aeruginosa biofilm formation inhibitors, primary screen, strain PAO1, LB-PBS medium, absorbance 600 nm (AID 1176); settings: P. aeruginosa PAO1 growth/biofilm, A600, 12 h; higher = more signal
[6] = S. cerevisiae RM11-1a growth modifiers, primary screen, strain RM11-1a, OD600, basal, 24 h (AID 1177); settings: OD600, 24 h, higher = more signal, called active from +8 up or from −8 down;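 further: cultures grown under basal conditions with no added stressor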
[7] = E. coli acrAB mutant growth effects, primary screen, E. coli filamentation inducers, strain DRC39, OD650, 24 h (AID 1178); settings: higher = more signal, called active from +8 up or from −8 down;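 further: growth measured as culture turbidity by optical density at 650 nm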
[8] = E. coli acrAB mutant growth effects, primary screen, E. coli filamentation inducers, strain DRC39, OD650, 48 h (AID 1179);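 further: screen aims at cell division blockers that make cells filament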; settings: E. coli DRC39 delta-acrAB growth, higher = more signal, called active from +8 up or from −8 down
[9] = RPMI8226 myeloma cell viability, profiling panel, resazurin fluorescence, basal, 24 h, PK04 Diversity Set (AID 1180); settings: higher = more signal;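 further: RPMI8826 multiple myeloma cell line at 5000 cells per well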
[10] = target: E3 ubiquitin-protein ligase XIAP (Homo sapiens) (UniProt P98170); assay: XIAP binders, primary screen, biophysical, small-molecule microarray, fluorescence 635 nm (AID 1181); settings: small-molecule microarray binding, higher = more signal;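 further: score merges 667 nm emission and signal to noise over triplicate slides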
Sequence of E3 ubiquitin-protein ligase XIAP (Homo sapiens) (P98170 whole entry, looked up): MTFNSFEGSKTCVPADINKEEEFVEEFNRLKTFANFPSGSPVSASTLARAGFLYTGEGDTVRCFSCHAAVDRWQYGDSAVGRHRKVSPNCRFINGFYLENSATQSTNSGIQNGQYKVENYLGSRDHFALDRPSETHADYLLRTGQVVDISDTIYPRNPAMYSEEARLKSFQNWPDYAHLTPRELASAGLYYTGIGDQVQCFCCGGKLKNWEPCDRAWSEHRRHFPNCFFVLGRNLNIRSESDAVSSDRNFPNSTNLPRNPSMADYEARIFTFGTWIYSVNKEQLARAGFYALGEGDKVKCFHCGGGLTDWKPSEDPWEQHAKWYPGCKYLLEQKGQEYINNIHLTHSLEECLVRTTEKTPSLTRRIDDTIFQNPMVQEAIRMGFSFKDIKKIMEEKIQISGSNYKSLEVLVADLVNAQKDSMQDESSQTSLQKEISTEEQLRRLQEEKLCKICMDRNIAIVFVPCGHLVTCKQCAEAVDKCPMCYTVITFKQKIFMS

[11] = tested on: XIP peptide (Xip251-270) binding; assay: small-molecule binders of XIP peptide, primary screen, biochemical, small-molecule microarray, fluorescence 635/667 nm, 0.1 µg/mL protein (AID 1182); settings: fluorescent protein binding, 635 nm, higher = more signal, called active from +8 up or from −8 down
[12] = tested on: XIP peptide (Xip251-270); assay: small-molecule binders of XIP peptide, primary screen, biochemical, small-molecule microarray, fluorescence 635/667 nm, 0.5 µg/mL protein (AID 1183); settings: small-molecule microarray binding, fluorescence 635 nm; higher = more signal
[13] = Plasmodium falciparum growth inhibition, primary screen, strain 3D7, DAPI fluorescence, 100 nL (AID 1184);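 further: parasites grown inside human red blood cells in medium with human serum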; settings: P. falciparum 3D7 growth, 3 d, higher = more signal
[14] = target: Homeobox protein Hox-A13 (Mus musculus) (UniProt Q62424); assay: inhibitors of HoxA13-DNA binding, primary screen, biochemical, fluorescence polarization, labeled oligonucleotide (AID 1185); settings: 15 min, higher = more signal, called active from +8 up or from −8 down
Sequence of Homeobox protein Hox-A13 (Mus musculus) (Q62424 whole entry, looked up): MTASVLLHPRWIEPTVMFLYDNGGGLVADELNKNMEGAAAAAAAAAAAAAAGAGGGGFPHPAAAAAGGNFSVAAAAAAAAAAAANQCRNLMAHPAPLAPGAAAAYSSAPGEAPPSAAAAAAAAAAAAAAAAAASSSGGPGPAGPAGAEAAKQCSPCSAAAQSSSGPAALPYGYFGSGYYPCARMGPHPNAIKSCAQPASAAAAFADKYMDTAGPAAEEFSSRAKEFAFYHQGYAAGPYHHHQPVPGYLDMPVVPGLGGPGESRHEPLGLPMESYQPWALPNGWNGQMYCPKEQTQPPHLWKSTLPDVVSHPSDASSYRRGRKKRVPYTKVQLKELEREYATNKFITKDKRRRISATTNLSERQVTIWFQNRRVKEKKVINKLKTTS

[15] = inhibitors of hydroxyurea-induced Chk1 phosphorylation, primary screen, imaging, HeLa, phospho-Chk1 antibody, percent positive cells (AID 1186); settings: hydroxyurea-induced phospho-Chk1 immunofluorescence imaging, higher = more signal
[16] = inhibitors of hydroxyurea-induced Chk1 phosphorylation, primary screen, imaging, HeLa, phospho-Chk1 nuclear intensity (AID 1187); settings: hydroxyurea-induced phospho-Chk1 immunofluorescence imaging, higher = more signal

| SMILES | z-score [1] | z-score [2] | z-score [3] | composite z-score [4] | z-score [5] | z-score [6] | z-score [7] | z-score [8] | z-score [9] | composite z-score [10] | composite z-score [11] | composite z-score [12] | z-score [13] | z-score [14] | z-score [15] | z-score [16] |
| --- | --- | --- | --- | --- | --- | --- | --- | --- | --- | --- | --- | --- | --- | --- | --- | --- |
| [N-]=[N+]=Nc1ccccc1C[C@@]1(C(=O)NCCN2CCOCC2)N=C(c2ccc(OCCCO)cc2)O[C@@H]1c1ccccc1 | -0.139 | -4.41 (inactive) | -0.599 (inactive) | 0.842 (inactive) | -0.347 (inactive) | -0.0653 (inactive) | 0.655 (inactive) | 0.745 (inactive) | -0.125 | 0.0831 | 0.58 (inactive) | 0.827 | -2.33 | -4.23 (inactive) | -0.785 (inactive) | -1.11 (inactive) |
| COCCCN1C(=O)[C@@]2(c3ccc([N+](=O)[O-])cc3)CC(=O)N(C3CCCCC3)[C@@H]2c2ccc(CO)cc21 | -0.207 | 1.12 (inactive) | -0.559 (inactive) | -26.4 (active) | 0.158 (inactive) | 0.0091 (inactive) | -0.0215 (inactive) | -0.13 (inactive) | -0.837 | -0.37 | 0.0996 (inactive) | 0.154 | -0.599 | -0.329 (inactive) | 0.0889 (inactive) | 0.133 (inactive) |
| [N-]=[N+]=Nc1ccccc1C[C@]1(C(=O)NCC(O)CO)N=C(c2ccc(OCCCO)cc2)O[C@H]1c1ccccc1N=[N+]=[N-] (stereo partly drawn) | -1.01 | -1.14 (inactive) | -2.08 (inactive) | 0.139 (inactive) | -0.428 (inactive) | 1.52 (inactive) | -0.0211 (inactive) | 0.622 (inactive) | -1.99 | 0.0968 | 0.0936 (inactive) | -0.316 | -2.44 | -5.33 (inactive) | -0.467 (inactive) | -0.312 (inactive) |
| Cc1ccc(S[C@]2(C(=O)NC(C)C)CC(=O)N(Cc3ccccc3Cl)[C@@H]2c2ccc(CO)cc2I)cc1 | 0.36 | -3.93 (inactive) | -2.83 (inactive) | -0.766 (inactive) | 0.723 (inactive) | -1.89 (inactive) | 0.0051 (inactive) | -0.465 (inactive) | -2.24 | -0.074 | 0.226 (inactive) | 0.293 | 0.906 | -3.31 (inactive) | 0.244 (inactive) | 0.723 (inactive) |
| [N-]=[N+]=NCc1ccccc1C[C@]1(C(=O)NCC(O)CO)N=C(c2ccc(OCCCO)cc2)O[C@H]1c1ccccc1 (stereo partly drawn) | -0.237 | -1.16 (inactive) | -0.525 (inactive) | 0.105 (inactive) | 0.826 (inactive) | 0.125 (inactive) | -0.376 (inactive) | -0.193 (inactive) | -0.977 | 0.035 | 0.417 (inactive) | -0.148 | -0.836 | -6.51 (inactive) | 0.112 (inactive) | 0.377 (inactive) |
| COC(=O)[C@@]1(Cc2ccc(F)cc2)[C@@H]2[C@@H](CC(=O)[C@H]2CC(=O)C(=O)N(C)C)CN1C(=O)c1ccccc1 | -2.11 | 1.52 (inactive) | -1.4 (inactive) | -0.363 (inactive) | 0.784 (inactive) | 0.438 (inactive) | -0.287 (inactive) | -0.13 (inactive) | -2.97 | 0.0253 | 0.502 (inactive) | 0.588 | -1.11 | -3.94 (inactive) | 0.0598 (inactive) | 0.186 (inactive) |
| CC1CC/C=C\[C@H]2OC34C=CCN(C(C)(C)C)C(=O)[C@H]3N(CCCCCCO)C(=O)[C@@H]4C2C(=O)O1 (stereo partly drawn) | -0.0231 | -0.51 (inactive) | -1.72 (inactive) | -1.07 (inactive) | -0.401 (inactive) | 0.0296 (inactive) | 0.504 (inactive) | 0.749 (inactive) | -1.14 | 0.191 | 1.87 (inactive) | -0.512 | 0.621 | -4.21 (inactive) | -0.82 (inactive) | 0.193 (inactive) |
| C=CCC(OC(C)=O)[C@@H]1[C@@H](N(Cc2ccc(-c3cccc(C(F)(F)F)c3)o2)C(=O)Cc2ccc(F)cc2)c2cc(OCCCO)ccc2N1C(=O)Cc1ccc(OC)cc1 (stereo partly drawn) | 1.2 | -0.546 (inactive) | 1.51 (inactive) | -1.26 (inactive) | 0.0186 (inactive) | -0.905 (inactive) | 0.559 (inactive) | 0.671 (inactive) | 1.06 | 0.0181 | 0.664 (inactive) | -0.0147 | -1.61 | -1.69 (inactive) | 0.0521 (inactive) | 0.633 (inactive) |
